{
  "source": "PubChem BioAssay AID1259421",
  "about": "(Broad Institute, 2018)",
  "note": "Values joined by “and” are separate entries in the source; they are usually repeats but may differ in a detail not shown here. Equal entries are not always repeated. Out of some 6,400 compounds screened, about 610 (9.5%) were called active. No stated cut-off is given here; in the data, active means activity change below about -70%; inconclusive means no clear call, values can overlap the other calls; inactive means above that. Many of the other results were omitted from the sample, so actives are more common in it than they were. Some compounds were tested as several samples or in several runs, with calls that do not always agree.",
  "data": [
    {"assay": "T. gondii ME49Luc in HeLa cells, luciferase assay, 72 h, no IFN-y (AID 1259421)", "details": "stronger effect = lower value, concentration not given here", "values": [
      {"smiles": "O=C(O)C1CC(O)CN1", "note": "(configuration not stated)", "activity change, negative = inhibition": "-0.806% (inactive)"},
      {"smiles": "COCCn1c2c([n+](Cc3cnccn3)c1C)C(=O)c1ccccc1C2=O", "activity change, negative = inhibition": "-83.1% (active) and -81.3% (active)"},
      {"smiles": "COc1ccc(C2CC(c3c(O)cc(C)oc3=O)=NCCS2)c(OC)c1", "note": "(configuration not stated)", "activity change, negative = inhibition": "10.3% (inactive)"},
      {"smiles": "O=c1[nH]c2cc(Cl)c(Cl)cc2[nH]c1=O", "activity change, negative = inhibition": "-86.2% (active)"},
      {"smiles": "O=C(CCCc1ccc(-c2ccccc2F)cc1)Nc1ccc(O)cc1", "activity change, negative = inhibition": "-67.6% (inactive) and -60.5% (inactive)"},
      {"smiles": "CCCCC/C=C\\C/C=C\\CCCCCCCC(=O)NCCCC(=O)O", "activity change, negative = inhibition": "8.14% (inactive)"},
      {"smiles": "CN(C)C(=O)COC(=O)Cc1ccc(OC(=O)c2ccc(N=C(N)N)cc2)cc1", "activity change, negative = inhibition": "0.553% (inactive)"},
      {"smiles": "CCn1c(N)c(C(=O)NC)c(=O)c2ccc(C#C[C@@](C)(O)COC)nc21", "activity change, negative = inhibition": "13.3% (inactive)"},
      {"smiles": "O=C(NC1CCCCC1)NC1CCCCC1", "activity change, negative = inhibition": "10.9% (inactive)"},
      {"smiles": "O=C1C(=O)C(C2CCC(c3ccc(Cl)cc3)CC2)C(=O)c2ccccc21", "note": "(configuration not stated)", "activity change, negative = inhibition": "-68.3% (inactive) and -68.8% (inactive)"},
      {"smiles": "C=CC(=O)N1CCCCC1", "activity change, negative = inhibition": "4.09% (inactive)"},
      {"smiles": "CSC1SCC2C(=O)N(C)C(C(C)C)C(=O)OCC(NC(=O)c3cnc4ccccc4n3)C(=O)NC(C)C(=O)N(C)C1C(=O)N(C)C(C(C)C)C(=O)OCC(NC(=O)c1cnc3ccccc3n1)C(=O)NC(C)C(=O)N2C", "note": "(configuration not stated)", "activity change, negative = inhibition": "-84.4% (active)"},
      {"smiles": "CCc1ccc(OCc2ccccc2C(=O)Nc2ccc3nc(C)cc(N)c3c2)cc1", "activity change, negative = inhibition": "-82.4% (active)"},
      {"smiles": "Nc1c2c(nc3ccccc13)CCCC2O", "note": "(configuration not stated)", "activity change, negative = inhibition": "8.95% (inactive)"},
      {"smiles": "COc1ccc2c(c1)OC1(O)COc3cc(OC)c(OC)cc3C1=C2", "note": "(configuration not stated)", "activity change, negative = inhibition": "10.6% (inactive)"},
      {"smiles": "COc1cccc(Nc2c(C(N)=O)cnc3c(C)cc(S(=O)(=O)c4cccc(C(=O)N(C)C)c4)cc23)c1", "activity change, negative = inhibition": "-9.54% (inactive)"},
      {"smiles": "CCCCCC/C=C/C=C\\CCCCCCCC(=O)O", "activity change, negative = inhibition": "9.04% (inactive)"},
      {"smiles": "CS(=O)(=O)NC(=O)CCC/C=C\\C[C@H]1C(=O)C[C@@H](O)[C@@H]1/C=C/[C@@H](O)COc1ccccc1", "activity change, negative = inhibition": "0.217% (inactive)"},
      {"smiles": "CC(C)n1c(/C=C/[C@@H](O)C[C@@H](O)CC(=O)O)c(-c2ccc(F)cc2)c2ccccc21", "activity change, negative = inhibition": "-79.8% (active) and 10.3% (inactive)"},
      {"smiles": "COc1cc(OC)c(C(C)=O)c(O)c1C", "activity change, negative = inhibition": "2.79% (inactive)"},
      {"smiles": "c1ccc(CN2CCC3(CCc4ccccc43)CC2)cc1", "activity change, negative = inhibition": "16.7% (inactive) and 4.6% (inactive)"},
      {"smiles": "CC(C)N=C(N)/N=C(\\N)Nc1ccc(Cl)cc1", "activity change, negative = inhibition": "13.8% (inactive) and 11.1% (inactive)"},
      {"smiles": "CCOc1ccc(Cc2nccc3cc(OCC)c(OCC)cc23)cc1OCC", "activity change, negative = inhibition": "-67.8% (inactive) and -79.8% (active)"},
      {"smiles": "Cc1c[nH]c(=O)n(CCCN2CCN(c3ccccc3OCC(F)(F)F)CC2)c1=O", "activity change, negative = inhibition": "2.85% (inactive) and 2.68% (inactive)"},
      {"smiles": "CN(C)N(C)C(=O)[C@@]1(Cc2ccccc2)CCCN(C(=O)[C@@H](Cc2c[nH]c3ccccc23)NC(=O)C(C)(C)N)C1", "activity change, negative = inhibition": "17.2% (inactive)"},
      {"smiles": "Cc1cc(-c2ccc(CC(=O)Nc3ccc(-c4cccnc4)cc3)cc2)ccn1", "activity change, negative = inhibition": "6.98% (inactive)"},
      {"smiles": "CCOc1ccc(Cc2cc([C@@]34OC[C@@](CO)(O3)[C@@H](O)[C@H](O)[C@H]4O)ccc2Cl)cc1", "activity change, negative = inhibition": "12.2% (inactive)"},
      {"smiles": "CC(C)n1cnc2c(NCc3ccccc3O)nc(NCCCO)nc21", "activity change, negative = inhibition": "1.44% (inactive)"},
      {"smiles": "CC1CC2C3CCC4=CC(=O)C=CC4(C)C3(F)C(O)CC2(C)C1(O)C(=O)CO", "note": "(configuration not stated)", "activity change, negative = inhibition": "-10.3% (inactive)"},
      {"smiles": "COc1cc2c(N3CCN(C(=O)Nc4ccc(OC(C)C)cc4)CC3)ncnc2cc1OCCCN1CCCCC1", "activity change, negative = inhibition": "11% (inactive)"},
      {"smiles": "CC[C@@H]1Cn2c(c3nc(-c4ccccc4)nc-3n(C)c2=O)N1", "activity change, negative = inhibition": "8.44% (inactive) and 12.6% (inactive)"},
      {"smiles": "CCN(CC)CCOc1ccc(/C(=C(\\Cl)c2ccccc2)c2ccccc2)cc1", "activity change, negative = inhibition": "-69.8% (inactive) and -52.9% (inactive)"},
      {"smiles": "CC(C)OC(=O)c1cn(Cc2c(F)cccc2F)c2sc(-c3ccc(NC(=O)C(C)C)cc3)c(CN(C)Cc3ccccc3)c2c1=O", "activity change, negative = inhibition": "-80.6% (active)"},
      {"smiles": "CCn1c(=O)[nH]c2ccccc21", "activity change, negative = inhibition": "10.3% (inactive) and 2.46% (inactive)"},
      {"smiles": "CC/C(=C(/c1ccccc1)c1ccc(OCCN(C)C)cc1)c1ccccc1", "activity change, negative = inhibition": "-72.4% (active)"},
      {"smiles": "NC(=NCCCCCCN=C(N)/N=C(\\N)Nc1ccc(Cl)cc1)/N=C(\\N)Nc1ccc(Cl)cc1", "activity change, negative = inhibition": "-58% (inactive)"},
      {"smiles": "CN1CCc2c(c3ccccc3n2Cc2ccc(C(=O)NO)cc2)C1", "activity change, negative = inhibition": "-47% (inactive)"},
      {"smiles": "COc1ccc(C(=O)c2ccc(O)cc2)c(O)c1O", "activity change, negative = inhibition": "-0.363% (inactive)"},
      {"smiles": "Cc1c[nH]c2ccccc12", "activity change, negative = inhibition": "-2.35% (inactive)"},
      {"smiles": "O=C1c2ccccc2-n2c1nc1ccccc1c2=O", "activity change, negative = inhibition": "-48.4% (inactive)"},
      {"smiles": "C=CCN1CCCC1CNC(=O)c1cc2[nH]nnc2cc1OC", "note": "(configuration not stated)", "activity change, negative = inhibition": "3.75% (inactive)"},
      {"smiles": "C[C@@H]1O[C@@H](Oc2c(-c3cc(O)c(O)c(O)c3)oc3cc(O)cc(O)c3c2=O)[C@@H](O)[C@H](O)[C@H]1O", "activity change, negative = inhibition": "8.81% (inactive)"},
      {"smiles": "C[C@]12CCC(=O)C=C1C=CC1C2CC[C@@]2(C)C1CC[C@@]21CCC(=O)O1", "note": "(some centres not stated)", "activity change, negative = inhibition": "4.56% (inactive) and -4.95% (inactive)"},
      {"smiles": "CC(=O)O[C@]1(C(C)=O)CCC2C3C=C(C)C4=CC(=O)CCC4(C)C3CCC21C", "note": "(some centres not stated)", "activity change, negative = inhibition": "4.78% (inactive) and -4.91% (inactive)"},
      {"smiles": "O=C(O)CCC/C=C\\C[C@@H]1[C@@H](/C=C/[C@@H](O)COc2cccc(Cl)c2)[C@H](O)C[C@@H]1O", "activity change, negative = inhibition": "11.1% (inactive) and 5.18% (inactive) and 11% (inactive)"},
      {"smiles": "CC1CCCC(C)N1NC(=O)c1ccc(Cl)c(S(N)(=O)=O)c1", "note": "(configuration not stated)", "activity change, negative = inhibition": "15.9% (inactive)"},
      {"smiles": "Cc1c(N(C)C)c(=O)n(-c2ccccc2)n1C", "activity change, negative = inhibition": "13% (inactive)"}
    ]}
  ]
}
